Measurements published in PubChem BioAssay AID1159580 (chemical genetic matrix, 2015).
In all, about 5,500 compounds went through this assay and about 2,000 (36%) were called active. Roughly 18% stayed inconclusive and do not appear here. No stated cut-off is given here; in the data, active means normalized growth mostly below about 0.91 (no sharp cut-off); inconclusive means no clear call, values can overlap the other calls; inactive means mostly above about 0.92. Some of the results follow.

Experiment: chemical genetic growth profiling, strain panel (AID 1159580);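 further: tested at 20 µM; growth read once vehicle control cultures reached saturation at 30 °C; 1 = growth at the plate median or of vehicle wells; lower values mean less growth of the strain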
Settings: S. cerevisiae deletion strains, growth OD

Measured: normalized growth

COC(=O)[C@H](c1ccccc1Cl)N1CCc2sccc2C1
inactive: locus YAL021C, strain ccr4, active compounds read low 0.993 | locus YAL026C, strain drs2, active compounds read low 0.99 | locus YAL030W, strain snc1, active compounds read low 0.982 | locus YBL061C, strain skt5, active compounds read low 0.994 | locus YBR009C, strain hhf1, active compounds read low 0.989 | locus YBR023C, strain chs3, active compounds read low 0.981 | locus YBR171W, strain sec66, active compounds read low 0.973 | locus YBR231C, strain swc5, active compounds read low 0.998 | locus YBR279W, strain paf1, active compounds read low 0.986 | locus YCL011C, strain gbp2, active compounds read low 0.968 | locus YCL016C, strain dcc1, active compounds read low 0.993 | locus YCL069W, strain vba3, active compounds read low 0.991 | locus YCR088W, strain abp1, active compounds read low 0.976 | locus YDL005C, strain med2, active compounds read low 0.991 | locus YDL040C, strain nat1, active compounds read low 0.961 | locus YDR001C, strain nth1, active compounds read low 0.985 | locus YDR069C, strain doa4, active compounds read low 1.01 | locus YDR137W, strain rgp1, active compounds read low 0.912 | locus YDR159W, strain sac3, active compounds read low 0.987 | locus YDR195W, strain ref2 0.971 | locus YDR297W, strain sur2, active compounds read low 0.983 | locus YDR334W, strain swr1, active compounds read low 0.995 | locus YDR335W, strain msn5, active compounds read low 1.01 | locus YDR392W, strain spt3, active compounds read low 0.984 | locus YEL003W, strain gim4, active compounds read low 0.969 | locus YEL037C, strain rad23, active compounds read low 0.981 | locus YEL061C, strain CIN8 (second series), active compounds read low 0.98 | locus YER015W, strain faa2, active compounds read low 0.986 | locus YER016W, strain bim1, active compounds read low 0.98 | locus YER111C, strain swi4, active compounds read low 0.972 | locus YER155C, strain BEM2 (second series), active compounds read low 0.97 | locus YFR010W, strain ubp6, active compounds read low 1 | locus YGL167C, strain pmr1, active compounds read low 0.967 | locus YGL173C, strain kem1, active compounds read low 0.979 | locus YGL227W, strain vid30, active compounds read low 0.988 | locus YGL240W, strain doc1, active compounds read low 0.989 | locus YGL253W, strain hxk2, active compounds read low 1 | locus YHR013C, strain ard1, active compounds read low 1.07 | locus YHR027C, strain rpn1, active compounds read low 0.987 | locus YHR030C, strain SLT2, active compounds read low 0.961 | locus YHR079C, strain IRE1, active compounds read low 0.956 | locus YHR142W, strain chs7, active compounds read low 1.01 | locus YJL092W, strain hpr5, active compounds read low 0.98 | locus YJL095W, strain BCK1 (second series), active compounds read low 0.983 | locus YJL095W, strain BCK1, active compounds read low 0.98 | locus YJL115W, strain asf1, active compounds read low 1 | locus YJL129C, strain trk1, active compounds read low 0.959 | locus YJL154C, strain vps35, active compounds read low 0.97 | locus YJL164C, strain tpk1, active compounds read low 0.976 | locus YJL166W, strain qcr8, active compounds read low 0.991 | locus YJL187C, strain SWE1, active compounds read low 0.984 | locus YJR066W, strain TOR1, active compounds read low 0.982 | locus YKL160W, strain elf1, active compounds read low 0.988 | locus YKR026C, strain gcn3, active compounds read low 1 | locus YKR091W, strain srl3, active compounds read low 0.983 | locus YLL001W, strain dnm1, active compounds read low 1.01 | locus YLL026W, active compounds read low 0.977 | locus YLL041C, strain sdh2, active compounds read low 0.991 | locus YLR027C, strain aat2, active compounds read low 0.983 | locus YLR113W, strain HOG1, active compounds read low 0.932 | locus YLR221C, strain rsa3, active compounds read low 0.992 | locus YLR258W, strain gsy2, active compounds read low 0.982 | locus YLR262C, strain YPT6 (second series), active compounds read low 0.95 | locus YLR320W, strain mms22, active compounds read low 0.963 | locus YLR342W, strain FKS1, active compounds read low 0.982 | locus YLR357W, strain rsc2, active compounds read low 1.09 | locus YLR370C, strain arc18, active compounds read low 0.975 | locus YLR384C, strain iki3, active compounds read low 0.975 | locus YML120C, strain ndi1, active compounds read low 0.961 | locus YMR058W, strain fet3, active compounds read low 0.989 | locus YMR125W, strain sto1, active compounds read low 0.993 | locus YMR129W, active compounds read low 0.979 | locus YMR205C, strain PFK2, active compounds read low 0.971 | locus YMR231W, strain pep5, active compounds read low 0.995 | locus YNL071W, strain lat1, active compounds read low 0.968 | locus YNL183C, strain NPR1, active compounds read low 0.941 | locus YNL209W, strain ssb2, active compounds read low 0.998 | locus YNL248C, strain rpa49, active compounds read low 1.07 | locus YNL322C, strain KRE1 (second series), active compounds read low 0.981 | locus YNR049C, strain mso1, active compounds read low 0.978 | locus YOR001W, strain rrp6, active compounds read low 1 | locus YOR070C, strain gyp1, active compounds read low 0.986 | locus YOR080W, strain dia2, active compounds read low 0.994 | locus YOR083W, strain WHI5, active compounds read low 0.981 | locus YOR106W, strain vam3, active compounds read low 1.03 | locus YOR231W, strain MKK1, active compounds read low 0.938 | locus YOR265W, strain rbl2, active compounds read low 0.985 | locus YOR270C, strain vph1, active compounds read low 1.02 | locus YOR290C, strain snf2, active compounds read low 1.02 | locus YPL051W, strain arl3, active compounds read low 0.992 | locus YPL078C, strain atp4, active compounds read low 0.996 | locus YPL106C, strain sse1, active compounds read low 0.987 | locus YPL240C, strain hsp82, active compounds read low 0.986 | locus YPL256C, strain CLN2, active compounds read low 0.894
